PubChem BioAssay AID1159580 (chemical genetic matrix, 2015)
Hit rate of the full screen: of about 5,500 compounds, about 2,000 (36%) were called active. Another 18% or so got no clear call; they are omitted. Cut-off read from the data, not from the text of the source: active = normalized growth mostly below about 0.91 (no sharp cut-off); inconclusive = no clear call, values can overlap the other calls; inactive = mostly above about 0.92. Some of the results follow.

Assay: chemical genetic growth profiling, strain panel (AID 1159580);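 note: tested at 20 µM; growth read once vehicle control cultures reached saturation at 30 °C; 1 = growth at the plate median or of vehicle wells; lower values mean less growth of the strain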
Details: growth OD

Measured: normalized growth

O=C(O)c1nc2cc(Cl)c(Cl)cc2[nH]c1=O
inactive: S. cerevisiae deletion strains, locus YJR075W, strain HOC1, stronger effect = lower value 1.07 | S. cerevisiae deletion strains, locus YKL009W, strain mrt4, stronger effect = lower value 0.949 | S. cerevisiae deletion strains, locus YKL068W, stronger effect = lower value 0.981 | S. cerevisiae deletion strains, locus YKL085W, strain MDH1 (second series), stronger effect = lower value 1.02 | S. cerevisiae deletion strains, locus YKL085W, strain MDH1, stronger effect = lower value 1.02 | S. cerevisiae deletion strains, locus YKL160W, strain elf1, stronger effect = lower value 0.996 | S. cerevisiae deletion strains, locus YKL190W, strain CNB1, stronger effect = lower value 0.996 | S. cerevisiae deletion strains, locus YKR001C, strain vps1, stronger effect = lower value 0.983 | S. cerevisiae deletion strains, locus YKR026C, strain gcn3, stronger effect = lower value 1.02 | S. cerevisiae deletion strains, locus YKR091W, strain srl3, stronger effect = lower value 1.01 | S. cerevisiae deletion strains, locus YLL001W, strain dnm1, stronger effect = lower value 1.01 | S. cerevisiae deletion strains, locus YLL026W, stronger effect = lower value 1.01 | S. cerevisiae deletion strains, locus YLL041C, strain sdh2, stronger effect = lower value 1.01 | S. cerevisiae deletion strains, locus YLR027C, strain aat2, stronger effect = lower value 1.01 | S. cerevisiae deletion strains, locus YLR039C, strain RIC1, stronger effect = lower value 1.01 | S. cerevisiae deletion strains, locus YLR058C, strain SHM2, stronger effect = lower value 1 | S. cerevisiae deletion strains, locus YLR102C, strain apc9, stronger effect = lower value 0.987 | S. cerevisiae deletion strains, locus YLR113W, strain HOG1, stronger effect = lower value 0.987 | S. cerevisiae deletion strains, locus YLR221C, strain rsa3, stronger effect = lower value 1 | S. cerevisiae deletion strains, locus YLR258W, strain gsy2, stronger effect = lower value 1.02 | S. cerevisiae deletion strains, locus YLR262C, strain YPT6 (second series), stronger effect = lower value 1.02 | S. cerevisiae deletion strains, locus YLR262C, strain YPT6, stronger effect = lower value 0.981 | S. cerevisiae deletion strains, locus YLR268W, strain sec22, stronger effect = lower value 1 | S. cerevisiae deletion strains, locus YLR320W, strain mms22, stronger effect = lower value 1.02 | S. cerevisiae deletion strains, locus YLR330W, strain CHS5, stronger effect = lower value 0.994 | S. cerevisiae deletion strains, locus YLR342W, strain FKS1 (second series), stronger effect = lower value 1.02 | S. cerevisiae deletion strains, locus YLR342W, strain FKS1, stronger effect = lower value 1.03 | S. cerevisiae deletion strains, locus YLR357W, strain rsc2, stronger effect = lower value 1.01 | S. cerevisiae deletion strains, locus YLR370C, strain arc18, stronger effect = lower value 1.03 | S. cerevisiae deletion strains, locus YLR371W, strain rom2, stronger effect = lower value 0.968 | S. cerevisiae deletion strains, locus YLR384C, strain iki3, stronger effect = lower value 1 | S. cerevisiae deletion strains, locus YLR418C, strain cdc73, stronger effect = lower value 1.05 | S. cerevisiae deletion strains, locus YML016C, strain PPZ1, stronger effect = lower value 0.995 | S. cerevisiae deletion strains, locus YML032C, strain rad52, stronger effect = lower value 0.977 | S. cerevisiae deletion strains, locus YML120C, strain ndi1, stronger effect = lower value 1 | S. cerevisiae deletion strains, locus YML124C, strain tub3, stronger effect = lower value 0.993 | S. cerevisiae deletion strains, locus YMR058W, strain fet3, stronger effect = lower value 1.02 | S. cerevisiae deletion strains, locus YMR078C, strain ctf18, stronger effect = lower value 0.99 | S. cerevisiae deletion strains, locus YMR125W, strain sto1, stronger effect = lower value 1.02 | S. cerevisiae deletion strains, locus YMR129W, stronger effect = lower value 1 | S. cerevisiae deletion strains, locus YMR205C, strain PFK2, stronger effect = lower value 1.04 | S. cerevisiae deletion strains, locus YMR223W, strain ubp8, stronger effect = lower value 0.996 | S. cerevisiae deletion strains, locus YMR231W, strain pep5, stronger effect = lower value 1.02 | S. cerevisiae deletion strains, locus YMR263W, strain SAP30, stronger effect = lower value 1.02 | S. cerevisiae deletion strains, locus YMR307W, strain GAS1, stronger effect = lower value 1.04 | S. cerevisiae deletion strains, locus YNL067W, strain RPL9B, stronger effect = lower value 0.948 | S. cerevisiae deletion strains, locus YNL071W, strain lat1, stronger effect = lower value 1.01 | S. cerevisiae deletion strains, locus YNL128W, strain TEP1, stronger effect = lower value 1.04 | S. cerevisiae deletion strains, locus YNL153C, strain GIM3, stronger effect = lower value 1.03 | S. cerevisiae deletion strains, locus YNL183C, strain NPR1, stronger effect = lower value 0.933 | S. cerevisiae deletion strains, locus YNL209W, strain ssb2, stronger effect = lower value 1.01 | S. cerevisiae deletion strains, locus YNL233W, strain BNI4, stronger effect = lower value 1.03 | S. cerevisiae deletion strains, locus YNL248C, strain rpa49, stronger effect = lower value 0.984 | S. cerevisiae deletion strains, locus YNL250W, strain rad50, stronger effect = lower value 0.988 | S. cerevisiae deletion strains, locus YNL271C, strain bni1, stronger effect = lower value 0.991 | S. cerevisiae deletion strains, locus YNL298W, strain CLA4, stronger effect = lower value 0.993 | S. cerevisiae deletion strains, locus YNL307C, strain MCK1, stronger effect = lower value 1.01 | S. cerevisiae deletion strains, locus YNL322C, strain KRE1 (second series), stronger effect = lower value 1.01 | S. cerevisiae deletion strains, locus YNL322C, strain KRE1, stronger effect = lower value 0.998 | S. cerevisiae deletion strains, locus YNR049C, strain mso1, stronger effect = lower value 1.01 | S. cerevisiae deletion strains, locus YNR052C, strain pop2, stronger effect = lower value 0.982 | S. cerevisiae deletion strains, locus YOL006C, strain TOP1, stronger effect = lower value 1.09 | S. cerevisiae deletion strains, locus YOL012C, strain htz1 0.84 | S. cerevisiae deletion strains, locus YOL147C, strain pex11, stronger effect = lower value 0.998 | S. cerevisiae deletion strains, locus YOR001W, strain rrp6, stronger effect = lower value 0.994 | S. cerevisiae deletion strains, locus YOR061W, strain CKA2, stronger effect = lower value 1 | S. cerevisiae deletion strains, locus YOR069W, strain VPS5, stronger effect = lower value 0.997 | S. cerevisiae deletion strains, locus YOR070C, strain gyp1, stronger effect = lower value 1.01 | S. cerevisiae deletion strains, locus YOR080W, strain dia2, stronger effect = lower value 1.02 | S. cerevisiae deletion strains, locus YOR083W, strain WHI5, stronger effect = lower value 0.981 | S. cerevisiae deletion strains, locus YOR106W, strain vam3, stronger effect = lower value 0.994 | S. cerevisiae deletion strains, locus YOR136W, strain idh2, stronger effect = lower value 0.992 | S. cerevisiae deletion strains, locus YOR144C, strain elg1, stronger effect = lower value 0.993 | S. cerevisiae deletion strains, locus YOR184W, strain ser1, stronger effect = lower value 0.988 | S. cerevisiae deletion strains, locus YOR231W, strain MKK1, stronger effect = lower value 1.01 | S. cerevisiae deletion strains, locus YOR265W, strain rbl2, stronger effect = lower value 0.999 | S. cerevisiae deletion strains, locus YOR270C, strain vph1, stronger effect = lower value 1.05 | S. cerevisiae deletion strains, locus YOR290C, strain snf2, stronger effect = lower value 1 | S. cerevisiae deletion strains, locus YOR316C, strain cot1, stronger effect = lower value 0.987 | S. cerevisiae deletion strains, locus YPL051W, strain arl3, stronger effect = lower value 0.989 | S. cerevisiae deletion strains, locus YPL055C, strain LGE1, stronger effect = lower value 0.981 | S. cerevisiae deletion strains, locus YPL078C, strain atp4, stronger effect = lower value 1 | S. cerevisiae deletion strains, locus YPL106C, strain sse1, stronger effect = lower value 1.02 | S. cerevisiae deletion strains, locus YPL240C, strain hsp82, stronger effect = lower value 1 | S. cerevisiae deletion strains, locus YPL241C, strain CIN2, stronger effect = lower value 0.992 | S. cerevisiae deletion strains, locus YPL256C, strain CLN2, stronger effect = lower value 0.994 | S. cerevisiae deletion strains, locus YPR119W, strain clb2, stronger effect = lower value 0.996 | S. cerevisiae deletion strains, locus YPR141C, strain kar3, stronger effect = lower value 0.99 | S. cerevisiae deletion strains, locus YPR163C, strain tif3, stronger effect = lower value 0.992 | S. cerevisiae deletion strains, locus YPR167C, strain met16, stronger effect = lower value 0.996 | S. cerevisiae deletion strains, strain wtn01, stronger effect = lower value 1.01 | S. cerevisiae strains, strain wild type, stronger effect = lower value 1.01
